Test results: PubChem BioAssay
The source made the active and inactive calls. Unless noted, how the calls were made is not given here.

Key:
[1] = compound effects on lung adenocarcinoma cell viability – A549, calcein-AM fluorescence, 48 h, basal, profiling panel (AID 1162); conditions: higher = more signal; further: test concentration not given here
[2] = compound effects on differentiated 3T3-L1 adipocyte viability – cell-based, 3T3-L1 adipocytes, calcein-AM fluorescence, 48 h, basal, profiling panel (AID 1163); conditions: 3T3-L1 adipocytes viability, higher = more signal; further: test concentration not given here
[3] = compound effects on hepatocellular carcinoma cell viability – HepG2, calcein-AM fluorescence, 48 h, basal, profiling panel (AID 1164); conditions: higher = more signal; further: test concentration not given here
[4] = compound effects on multiple myeloma cell viability – MM1S, calcein-AM fluorescence, 48 h, basal, profiling panel (AID 1165); conditions: higher = more signal; further: test concentration not given here
[5] = calcein-AM signal in unstimulated myeloma cells – cell-based, calcein-AM fluorescence, 48 h, PK04 Diversity Set, profiling panel (AID 1166); conditions: RPMI8226 myeloma viability, higher = more signal;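 further: cells grown under basal conditions without added stimulus; test concentration not given here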
[6] = JC-1 mitochondrial signal, unstimulated HepG2 cells – cell-based, JC-1 fluorescence, 24 h, 100 nL compound, profiling panel (AID 1167); conditions: HepG2 mitochondrial potential, higher = more signal; further: test concentration not given here
[7] = JC-1 mitochondrial signal, unstimulated adipocytes – cell-based, JC-1 fluorescence, 3T3-L1 adipocytes, 24 h, 100 nL compound, profiling panel (AID 1168); conditions: JC-1 mitochondrial fluorescence, higher = more signal, called active from +8 up or from −8 down; further: test concentration not given here
[8] = JC-1 mitochondrial signal, unstimulated myeloma cells – cell-based, JC-1 fluorescence, RPMI8226, 24 h, 100 nL compound, profiling panel (AID 1169); conditions: JC-1 mitochondrial potential fluorescence, higher = more signal; further: test concentration not given here
[9] = JC-1 mitochondrial signal, unstimulated MM1S myeloma – cell-based, JC-1 fluorescence, 24 h, 100 nL compound, profiling panel (AID 1170); conditions: MM1S mitochondrial potential, higher = more signal; further: test concentration not given here
[10] = resazurin metabolic signal in A549 cells – cell-based, resazurin fluorescence, 24 h, PK04 Diversity Set, profiling panel (AID 1171); conditions: A549 viability, higher = more signal, called active from +8 up or from −8 down; further: test concentration not given here
[11] = resazurin metabolic signal in HepG2 cells – cell-based, resazurin fluorescence, 24 h, PK04 Diversity Set, profiling panel (AID 1172); conditions: HepG2 viability, higher = more signal; further: test concentration not given here
[12] = budding yeast growth changes without added modifier – OD600, strain BY4716, 24 h, basal condition, primary screen (AID 1173); conditions: S. cerevisiae BY4716 growth, OD600, 24 h; higher = more signal, called active from +8 up or from −8 down
[13] = viability profiling in MM1S myeloma cells – cell-based, resazurin fluorescence, basal, 24 h, PK04 Diversity Set, profiling panel (AID 1174); conditions: higher = more signal, called active from +8 up or from −8 down; further: test concentration not given here
[14] = biological target: Dihydroorotate dehydrogenase (quinone), mitochondrial (Plasmodium falciparum (isolate 3D7)) (UniProt Q08210); test: inhibition of P. falciparum DHODH – biochemical, C-terminal His tag, absorbance 600 nm, primary screen (AID 1175); conditions: PfDHODH enzyme, DCIP absorbance 600 nm; higher = more signal, called active from +8 up or from −8 down;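 further: recombinant parasite enzyme with a five histidine tag at its C terminus; test concentration not given here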
[15] = inhibition of PAO1 biofilm formation – strain PAO1, LB-PBS medium, absorbance 600 nm, primary screen (AID 1176); further: test concentration not given here; conditions: P. aeruginosa PAO1 growth/biofilm, A600, 12 h; higher = more signal
[16] = growth modulation of vineyard yeast isolate – strain RM11-1a, OD600, basal, 24 h, primary screen (AID 1177);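 further: cultures grown under basal conditions with no added stressor; test concentration not given here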; conditions: S. cerevisiae RM11-1a growth, OD600, 24 h; higher = more signal, called active from +8 up or from −8 down
[17] = growth of efflux-deficient E. coli DRC39 – strain DRC39, OD650, 24 h, E. coli filamentation inducers, primary screen (AID 1178);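 further: growth measured as culture turbidity by optical density at 650 nm; test concentration not given here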; conditions: E. coli DRC39 acrAB, higher = more signal, called active from +8 up or from −8 down
[18] = growth of efflux-deficient E. coli DRC39 – strain DRC39, OD650, 48 h, E. coli filamentation inducers, primary screen (AID 1179);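 further: screen aims at cell division blockers that make cells filament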; conditions: E. coli DRC39 delta-acrAB growth, higher = more signal, called active from +8 up or from −8 down
[19] = viability profiling in RPMI8226 myeloma cells – cell-based, resazurin fluorescence, basal, 24 h, PK04 Diversity Set, profiling panel (AID 1180); conditions: higher = more signal;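 further: RPMI8826 multiple myeloma cell line at 5000 cells per well; test concentration not given here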
[20] = biological target: E3 ubiquitin-protein ligase XIAP (Homo sapiens) (UniProt P98170); test: small molecules binding XIAP protein – biophysical, small-molecule microarray, fluorescence 635 nm, primary screen (AID 1181); conditions: higher = more signal;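 further: score merges 667 nm emission and signal to noise over triplicate slides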
Sequence of E3 ubiquitin-protein ligase XIAP (Homo sapiens) (P98170 whole entry, looked up): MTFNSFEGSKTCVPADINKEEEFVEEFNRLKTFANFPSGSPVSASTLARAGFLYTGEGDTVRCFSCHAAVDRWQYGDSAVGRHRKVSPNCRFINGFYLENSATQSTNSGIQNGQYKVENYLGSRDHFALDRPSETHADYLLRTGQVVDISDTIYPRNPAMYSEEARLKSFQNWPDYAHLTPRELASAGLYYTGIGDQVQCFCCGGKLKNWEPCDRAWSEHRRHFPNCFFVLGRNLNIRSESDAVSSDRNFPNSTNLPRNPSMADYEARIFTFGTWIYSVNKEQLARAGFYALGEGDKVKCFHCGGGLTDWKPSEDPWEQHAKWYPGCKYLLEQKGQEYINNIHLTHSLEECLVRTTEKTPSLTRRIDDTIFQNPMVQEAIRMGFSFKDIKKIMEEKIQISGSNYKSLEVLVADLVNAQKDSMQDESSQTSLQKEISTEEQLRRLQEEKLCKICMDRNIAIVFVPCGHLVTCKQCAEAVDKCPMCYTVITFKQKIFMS

Sequence of Dihydroorotate dehydrogenase (quinone), mitochondrial (Plasmodium falciparum (isolate 3D7)) (Q08210 whole entry, looked up): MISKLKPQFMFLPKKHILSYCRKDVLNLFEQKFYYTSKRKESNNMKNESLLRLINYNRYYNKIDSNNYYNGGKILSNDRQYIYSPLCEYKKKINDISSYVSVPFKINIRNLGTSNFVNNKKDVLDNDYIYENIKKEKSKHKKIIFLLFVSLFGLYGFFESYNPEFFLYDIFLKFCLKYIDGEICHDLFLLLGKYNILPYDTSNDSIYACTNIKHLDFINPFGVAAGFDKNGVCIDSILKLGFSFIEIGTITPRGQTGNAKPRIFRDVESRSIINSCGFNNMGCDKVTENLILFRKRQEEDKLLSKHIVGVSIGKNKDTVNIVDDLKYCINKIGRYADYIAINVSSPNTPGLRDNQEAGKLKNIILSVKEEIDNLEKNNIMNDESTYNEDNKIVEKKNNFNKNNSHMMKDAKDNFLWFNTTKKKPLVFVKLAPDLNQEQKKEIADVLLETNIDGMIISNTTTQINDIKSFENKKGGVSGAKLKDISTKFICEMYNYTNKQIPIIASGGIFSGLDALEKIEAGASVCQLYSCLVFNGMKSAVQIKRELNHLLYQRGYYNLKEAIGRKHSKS

Structure (SMILES)	z-score [1]	z-score [2]	z-score [3]	z-score [4]	z-score [5]	z-score [6]	z-score [7]	z-score [8]	z-score [9]	z-score [10]	z-score [11]	z-score [12]	z-score [13]	composite z-score [14]	z-score [15]	z-score [16]	z-score [17]	z-score [18]	z-score [19]	composite z-score [20]
O=C(O)[C@H]1C[C@H]2C(=O)N3CCC[C@H]3C(=O)N2[C@H]1c1cccc(OCCO)c1	1.67	-0.156	0.601	0.792	-0.8	1.96	-0.652 (inactive)	-0.77	-0.568	1.04 (inactive)	1.32	-0.361 (inactive)	0.209 (inactive)	-0.117 (inactive)	-0.695 (inactive)	0.43 (inactive)	0.481 (inactive)	0.896 (inactive)	0.268	-0.0901
CO[C@H]1O[C@H](CO)[C@@H](OC(=O)Nc2ccccc2-c2ccccc2)[C@H](OC(=O)Nc2ccc3c(c2)OCO3)[C@@H]1OC(=O)Nc1ccc2c(c1)OCO2	0.105	-1.46	-1.05	-1.49	-1.84	-0.467	1.34 (inactive)	-0.363	-0.263	-1.77 (inactive)	-1.18	1.03 (inactive)	-1.38 (inactive)	-0.289 (inactive)	1.86 (inactive)	2.9 (inactive)	0.999 (inactive)	-0.124 (inactive)	-1.12	0.227
CCOc1cc(C(O)C2C=CC3C(=O)N(C)C(=O)C3N2N2CCCCC2)ccc1O (stereo not given)	0.256	-0.413	-0.07	-0.224	0.294	-0.788	-0.0873 (inactive)	-0.109	0.0215	-0.296 (inactive)	-1.1	1.62 (inactive)	-0.791 (inactive)	0.66 (inactive)	0.614 (inactive)	2.07 (inactive)	-0.637 (inactive)	-0.8 (inactive)	-0.698	0.179
CCOC(=O)C1=CC[C@@H](c2ccccc2C(F)(F)F)N(S(=O)(=O)c2ccc(C)cc2)C1	-0.82	0.605	1.31	-0.925	-1.28	2.51	0.0742 (inactive)	-0.226	-0.435	-1.27 (inactive)	-0.217	-3.44 (inactive)	-0.578 (inactive)	-2.99 (inactive)	-0.184 (inactive)	-1.07 (inactive)	-0.346 (inactive)	0.984 (inactive)	-0.338	-0.12
CCCN1C(=O)[C@]2(Cc3ccccc3)N=C(c3ccc(OCCCO)cc3)O[C@@H]2c2ccccc21	0.0649	0.932	-1.26	-1.26	-4.03	0.596	2.77 (inactive)	-1.21	-1.1	-0.593 (inactive)	0.734	-1.94 (inactive)	-0.753 (inactive)	-0.42 (inactive)	-0.0963 (inactive)	0.931 (inactive)	0.94 (inactive)	0.718 (inactive)	-1.13	0.108
C[C@H]1ON(c2ccc(C(=O)OC(C)(C)C)cc2)[C@@H](c2ccc(O)cc2)[C@@H]1C(=O)N1C(=O)OC[C@@H]1c1ccccc1	-0.674	0.97	-2.97	-2.72	-3.02	-2.36	-0.575 (inactive)	-0.575	-2.36	-0.0657 (inactive)	-0.319	-0.407 (inactive)	-0.263 (inactive)	0.314 (inactive)	0.294 (inactive)	0.759 (inactive)	-0.563 (inactive)	-0.148 (inactive)	-0.782	0.0029
COCCOC(=O)N1C(=O)[C@@]2(c3cc(C#Cc4ccc(OC)cc4)ccc31)[C@H](C(=O)N1CCN(c3ncccn3)CC1)[C@H]1C(=O)O[C@H](c3ccccc3)[C@H](c3ccccc3)N1[C@@H]2c1ccccc1OCCO	-0.457	0.0076	0.149	0.325	0.204	0.57	2.03 (inactive)	-0.403	-1.41	-0.785 (inactive)	0.205	2.91 (inactive)	-0.353 (inactive)	0.27 (inactive)	3.8 (inactive)	4.28 (inactive)	-0.269 (inactive)	0.188 (inactive)	0.35	-0.0928
O=C1O[C@@H](c2ccccc2)[C@@H](c2ccccc2)N2[C@@H](c3ccccc3OCCO)[C@]3(C(=O)Nc4ccccc43)[C@@H](C(=O)NC[C@H](O)c3ccccc3)[C@H]12	-1.53	0.0155	-3.94	-3.32	-4.54	-1.64	0.305 (inactive)	-1.22	-2.09	-1.99 (inactive)	-1.03	0.587 (inactive)	-6.16 (inactive)	1.65 (inactive)	2.05 (inactive)	3.08 (inactive)	-0.0586 (inactive)	0.495 (inactive)	-6.99	0.311
CC(C)C[C@@H]1NC(=O)[C@H]2C[C@@H](C(=O)NCCCCCC[N+](C)(C)C)[C@@H](c3cccc(OCCO)c3)N2C1=O	-0.53	0.282	0.0659	-0.804	-0.0361	-0.474	0.0908 (inactive)	-0.271	-0.34	1.24 (inactive)	1.15	-0.703 (inactive)	0.288 (inactive)	-1.16 (inactive)	-0.819 (inactive)	-0.215 (inactive)	0.481 (inactive)	0.442 (inactive)	0.571	-0.188
COc1cc2c(cc1OC)CN(C(=O)[C@H]1[C@@H]3C(=O)O[C@@H](c4ccccc4)[C@@H](c4ccccc4)N3[C@@H](c3ccc(OCCO)cc3)[C@]13C(=O)Nc1ccc(C#CCCO)cc13)CC2	0.269	-0.16	-0.142	-0.0509	0.77	-1.21	0.764 (inactive)	-0.453	-1.07	0.604 (inactive)	0.687	2.35 (inactive)	0.113 (inactive)	0.129 (inactive)	1.56 (inactive)	2.49 (inactive)	-0.321 (inactive)	-0.61 (inactive)	0.969	-0.351
COC(=O)c1c(CC[C@@H](CO)NC(=O)N[C@H](Cn2cc(-c3ccccc3C)nn2)C(C)C)oc(C(C)=O)c1C(=O)OC	-0.657	1.55	0.308	-0.759	-0.607	-0.24	0.37 (inactive)	-0.353	-1.27	-1.26 (inactive)	-0.329	-0.723 (inactive)	0.173 (inactive)	-3.09 (inactive)	0.574 (inactive)	-0.489 (inactive)	0.173 (inactive)	-0.488 (inactive)	-0.371	0.211
CC(C)N1CC=CC23O[C@@H]4C=CCCOC(=O)C4[C@H]2C(=O)N(CCO)[C@@H]3C1=O (stereo not given in full)	-0.555	-0.0175	-2.03	0.506	0.0275	-0.333	0.5 (inactive)	1	0.862	1.06 (inactive)	1.74	-0.913 (inactive)	0.839 (inactive)	-2.29 (inactive)	0.525 (inactive)	-0.199 (inactive)	-0.141 (inactive)	-0.327 (inactive)	0.475	-0.251
CN1C2C=C(CCCO)C(C3C(=O)N(C(N)=O)C(=O)C32)C1c1cccs1 (stereo not given)	-0.452	-0.086	-0.099	-0.542	0.204	-0.742	-1 (inactive)	1.17	-0.0274	-0.268 (inactive)	-1	0.53 (inactive)	-0.135 (inactive)	0.837 (inactive)	-0.329 (inactive)	1.37 (inactive)	-0.967 (inactive)	-0.837 (inactive)	-0.69	3.82
COc1ccc(NC(=O)O[C@H]2[C@H](OC(=O)Nc3ccc4c(c3)OCO4)[C@@H](OC(=O)Nc3ccc4c(c3)OCO4)[C@@H](OC)O[C@@H]2CO)cc1	-1.11	-0.0868	-1.67	-1.44	-0.7	0.818	0.533 (inactive)	-0.628	-0.786	0.441 (inactive)	-0.315	1.96 (inactive)	-0.844 (inactive)	-0.445 (inactive)	2.33 (inactive)	1.56 (inactive)	1.13 (inactive)	0.0559 (inactive)	-0.85	-0.102
CO[C@H]1O[C@H](CO)[C@@H](OC(=O)Nc2ccc(C(F)(F)F)cc2)[C@H](OC(=O)Nc2ccc3c(c2)OCO3)[C@H]1OC(=O)Nc1ccc2c(c1)OCO2	-2.28	0.758	-2.3	-2.85	-2.66	-0.17	0.298 (inactive)	-0.999	-1.01	-3.17 (inactive)	-1.9	0.634 (inactive)	-3.06 (inactive)	-0.605 (inactive)	0.854 (inactive)	1.37 (inactive)	0.436 (inactive)	-0.553 (inactive)	-3.35	-0.289
CCOC(=O)C[C@H]1[C@H](OC(=O)c2ccc(C(=O)c3ccccc3)cc2)[C@@H](NC(=O)c2ccc3ccccc3c2)c2cc(OCCCO)ccc2N1C(=O)c1ccccc1	-0.0566	0.202	-0.458	0.0736	-0.602	-0.245	-1.1 (inactive)	0.314	0.184	-0.412 (inactive)	-0.55	-0.592 (inactive)	-0.377 (inactive)	-0.46 (inactive)	0.055 (inactive)	-0.617 (inactive)	0.347 (inactive)	0.212 (inactive)	-0.539	-0.0367
Cc1c(NC(=O)/C(C#N)=C/C=C/c2ccccc2[N+](=O)[O-])c(=O)n(-c2ccccc2)n1C	-1.22	-0.355	-1.71	-3.09	-2.1	-1.76	-0.0694 (inactive)	-0.588	-0.994	-1.43 (inactive)	-1.25	-0.0708 (inactive)	-0.729 (inactive)	0.512 (inactive)	-0.6 (inactive)	-0.061 (inactive)	1.06 (inactive)	-0.241 (inactive)	-1.73	-0.0172
